“And” between values parts separate entries of the source, which are not always exact repeats. Equal values may be shown once. About 2,000 (36%) of roughly 5,500 compounds were called active. Inconclusive results (about 18%) are left out. Rule as the data show it: active = normalized growth mostly below about 0.91 (no sharp cut-off); inconclusive = no clear call, values can overlap the other calls; inactive = mostly above about 0.92. The list shows a part of the results.
Experiment: chemical genetic growth profiling, strain panel (AID 1159580);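 also: tested at 20 µM; growth read once vehicle control cultures reached saturation at 30 °C; 1 = growth at the plate median or of vehicle wells; lower values mean less growth of the strain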
Conditions: S. cerevisiae deletion strains, growth OD

Measured: normalized growth

Cc1nnc(NS(=O)(=O)c2ccc(N)cc2)s1
inactive: locus YAL021C, strain ccr4, active compounds read low 0.982 | locus YAL026C, strain drs2, active compounds read low 1.01 | locus YAL030W, strain snc1, active compounds read low 0.986 | locus YBL061C, strain skt5, active compounds read low 0.989 | locus YBR009C, strain hhf1, active compounds read low 1.01 | locus YBR021W, strain FUR4, active compounds read low 1.02 | locus YBR023C, strain chs3, active compounds read low 1.02 | locus YBR171W, strain sec66, active compounds read low 1 | locus YBR229C, strain ROT2, active compounds read low 1 | locus YBR231C, strain swc5, active compounds read low 0.99 | locus YBR279W, strain paf1, active compounds read low 1 | locus YCL011C, strain gbp2, active compounds read low 1.02 | locus YCL016C, strain dcc1, active compounds read low 1 | locus YCL029C, strain bik1, active compounds read low 0.992 | locus YCL061C, strain MRC1, active compounds read low 1.01 | locus YCL069W, strain vba3, active compounds read low 0.997 | locus YCR088W, strain abp1, active compounds read low 1 | locus YDL005C, strain med2, active compounds read low 1.02 | locus YDL035C, strain GPR1, active compounds read low 1.02 | locus YDL040C, strain nat1, active compounds read low 1.01 | locus YDL074C, strain BRE1, active compounds read low 1.05 | locus YDL101C, strain DUN1, active compounds read low 1 | locus YDL134C, strain PPH21, active compounds read low 1.02 | locus YDL185W, strain tfp1, active compounds read low 1 | locus YDL192W, strain arf1, active compounds read low 1.01 | locus YDR001C, strain nth1, active compounds read low 1.01 | locus YDR069C, strain doa4, active compounds read low 0.992 | locus YDR101C, strain arx1, active compounds read low 0.995 | locus YDR137W, strain rgp1, active compounds read low 1.01 | locus YDR159W, strain sac3, active compounds read low 0.979 | locus YDR162C, strain NBP2, active compounds read low 1.03 | locus YDR195W, strain ref2 0.947 | locus YDR297W, strain sur2, active compounds read low 1 | locus YDR318W, strain mcm21, active compounds read low 1.02 | locus YDR334W, strain swr1, active compounds read low 0.987 | locus YDR335W, strain msn5, active compounds read low 0.999 | locus YDR388W, active compounds read low 0.993 | locus YDR392W, strain spt3, active compounds read low 1.04 | locus YDR502C, strain sam2, active compounds read low 1.02 | locus YEL003W, strain gim4, active compounds read low 1 | locus YEL037C, strain rad23, active compounds read low 0.972 | locus YEL061C, strain CIN8 (second series), active compounds read low 1.01 | locus YEL061C, strain CIN8, active compounds read low 1.01 | locus YER015W, strain faa2, active compounds read low 1 | locus YER016W, strain bim1, active compounds read low 0.994 | locus YER110C, active compounds read low 0.984 | locus YER111C, strain swi4, active compounds read low 0.999 | locus YER155C, strain BEM2 (second series), active compounds read low 0.99 | locus YER155C, strain BEM2, active compounds read low 1 | locus YER167W, strain BCK2, active compounds read low 1.01 | locus YFR010W, strain ubp6, active compounds read low 1 | locus YGL078C, strain dbp3, active compounds read low 1 | locus YGL086W, strain mad1, active compounds read low 1 | locus YGL167C, strain pmr1, active compounds read low 1 | locus YGL173C, strain kem1, active compounds read low 0.985 | locus YGL227W, strain vid30, active compounds read low 1.01 | locus YGL240W, strain doc1, active compounds read low 1.02 | locus YGL248W, strain PDE1, active compounds read low 1 | locus YGL253W, strain hxk2, active compounds read low 1.01 | locus YGR135W, strain pre9, active compounds read low 1 | locus YGR252W, strain gcn5, active compounds read low 1.13 | locus YHR013C, strain ard1, active compounds read low 0.998 | locus YHR027C, strain rpn1, active compounds read low 1 | locus YHR030C, strain SLT2, active compounds read low 1.01 and 0.969 | locus YHR079C, strain IRE1 (second series), active compounds read low 0.96 | locus YHR079C, strain IRE1, active compounds read low 0.971 | locus YHR094C, strain hxt1, active compounds read low 0.981 | locus YHR129C, strain ARP1, active compounds read low 1 | locus YHR142W, strain chs7, active compounds read low 1.02 | locus YHR200W, strain rpn10, active compounds read low 1.01 | locus YIL066C, strain RNR3, active compounds read low 0.992 | locus YIL073C, strain SPO22, active compounds read low 1.06 | locus YIL125W, strain kgd1, active compounds read low 1.01 | locus YIR030C, strain dcg1, active compounds read low 0.991 | locus YJL092W, strain hpr5, active compounds read low 1 | locus YJL095W, strain BCK1 (second series), active compounds read low 0.988 | locus YJL095W, strain BCK1, active compounds read low 1.02 and 0.974 | locus YJL115W, strain asf1, active compounds read low 1.01 | locus YJL129C, strain trk1, active compounds read low 0.997 | locus YJL134W, strain LCB3, active compounds read low 1.01 | locus YJL154C, strain vps35, active compounds read low 1.01 | locus YJL164C, strain tpk1, active compounds read low 1.01 | locus YJL166W, strain qcr8, active compounds read low 1 | locus YJL168C, strain set2, active compounds read low 0.988 | locus YJL187C, strain SWE1 (second series), active compounds read low 1.01 | locus YJL187C, strain SWE1, active compounds read low 1 | locus YJR043C, strain POL32, active compounds read low 1.03 | locus YJR066W, strain TOR1, active compounds read low 0.925 | locus YJR075W, strain HOC1, active compounds read low 1.01

Reference: PubChem BioAssay AID1159580 (chemical genetic matrix, 2015)
